# Screens (PubChem BioAssay)
# Sfp inh: blocks B. subtilis Sfp PPTase activity | Q9F4F7 | Biochemical Sfp PPTase activity, qHTS | Potency, µM, for the others: largest response in the series, negative = inhibition, most hits filed as inhibitors | 310,000 compounds, 3.5% hits | AID 1490;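 also: the enzyme is Sfp with the accession as filed and its product quenches rhodamine fluorescence; 0% = enzyme reaction without inhibitor and -100% = no enzyme wells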
#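 With Hepes-Na pH 7.6 buffer containing 10 mM MgCl2, Sfp (15 nM) modified BHQ-2-YbbR (12.5 uM) using rhodamine-CoA (5 uM). Two reads 30 minutes apart at 525/598 nm yielded each well's rate.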
# HP1b binding inh: blocks HP1-beta chromodomain binding to methylated histone tails | AlphaScreen HP1-beta / biotin-H3K9me3 peptide binding | Potency, µM (doses to about 114 µM), for the others: at the top dose activity change, negative = inhibition, most hits filed as inhibitors | 390,000 compounds, 0.56% hits | P83916; also: nearly all actives have a fitted effect of over 70% in size
#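 Compound inhibition of the preformed complex between 50 nM HP1-beta and 50 nM biotinylated H3K9me3 peptide was read by AlphaScreen. Buffer was PBS pH 7.4 with 0.01% Tween-20. Incubations ran 30 min at room temperature, with 10 ug/mL donor/acceptor beads.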
# BAZ2B inh: inhibitors of human BAZ2B bromodomain | Potency, µM (highest dose often 114 µM), for the others: at the highest dose activity change, negative = inhibition, most hits filed as inhibitors | AID 504333 | Q9UIF8 | 360,000 compounds, 4.4% hits | AlphaScreen BAZ2B-H3K14Ac peptide displacement; also: % is scaled to controls: 0 for no effect and ±100 for the full control effect; nearly all actives have a fitted effect of over 60% in size
#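 Protein-peptide AlphaScreen: BAZ2B 50 nM, b-H3K14Ac 50 nM, 1x PBS pH 7.4 + 0.01% Tween-20. Preincubation 30 min RT; cpd 30 min RT (top 110 uM); beads 20 min RT, light-protected.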
# G9a inh: inhibitors of human histone lysine methyltransferase G9a. G9a H3K9 monomethylation, AlphaScreen, 2 h. Potency, µM (titrated, usually from 102 µM), without a hit: at the top dose activity, negative = inhibition, usual class: inhibitors. 350,000 compounds, 8.8% hits. AID 504332; also: % is scaled to controls: 0 for no effect and ±100 for the full control effect; nearly all actives have a fitted effect of over 75% in size
#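 G9a (20 nM) preincubated 15 min RT with compounds, then 500 nM biotinylated H3K9 peptide and 20 uM SAM added; 2 h RT reaction. Monomethyl-H3K9 product detected by AlphaScreen with anti-H3K9me1 antibody, streptavidin donor and anti-rabbit IgG acceptor beads.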
# JMJD2A Tudor inh: JMJD2A Tudor domain (human) inhibition. Potency, µM (doses to about 114 µM), for the others: top-dose activity change, negative = inhibition, hits mostly inhibitors. AlphaScreen JMJD2A-Tudor / H3K4me3 peptide binding. AID 504339. O75164. 390,000 compounds, 4.4% hits; also: % is scaled to controls: 0 for no effect and ±100 for the full control effect; nearly all actives have a fitted effect of over 50% in size
# Target sequence (O75164 whole entry, looked up, the tested form may be a part): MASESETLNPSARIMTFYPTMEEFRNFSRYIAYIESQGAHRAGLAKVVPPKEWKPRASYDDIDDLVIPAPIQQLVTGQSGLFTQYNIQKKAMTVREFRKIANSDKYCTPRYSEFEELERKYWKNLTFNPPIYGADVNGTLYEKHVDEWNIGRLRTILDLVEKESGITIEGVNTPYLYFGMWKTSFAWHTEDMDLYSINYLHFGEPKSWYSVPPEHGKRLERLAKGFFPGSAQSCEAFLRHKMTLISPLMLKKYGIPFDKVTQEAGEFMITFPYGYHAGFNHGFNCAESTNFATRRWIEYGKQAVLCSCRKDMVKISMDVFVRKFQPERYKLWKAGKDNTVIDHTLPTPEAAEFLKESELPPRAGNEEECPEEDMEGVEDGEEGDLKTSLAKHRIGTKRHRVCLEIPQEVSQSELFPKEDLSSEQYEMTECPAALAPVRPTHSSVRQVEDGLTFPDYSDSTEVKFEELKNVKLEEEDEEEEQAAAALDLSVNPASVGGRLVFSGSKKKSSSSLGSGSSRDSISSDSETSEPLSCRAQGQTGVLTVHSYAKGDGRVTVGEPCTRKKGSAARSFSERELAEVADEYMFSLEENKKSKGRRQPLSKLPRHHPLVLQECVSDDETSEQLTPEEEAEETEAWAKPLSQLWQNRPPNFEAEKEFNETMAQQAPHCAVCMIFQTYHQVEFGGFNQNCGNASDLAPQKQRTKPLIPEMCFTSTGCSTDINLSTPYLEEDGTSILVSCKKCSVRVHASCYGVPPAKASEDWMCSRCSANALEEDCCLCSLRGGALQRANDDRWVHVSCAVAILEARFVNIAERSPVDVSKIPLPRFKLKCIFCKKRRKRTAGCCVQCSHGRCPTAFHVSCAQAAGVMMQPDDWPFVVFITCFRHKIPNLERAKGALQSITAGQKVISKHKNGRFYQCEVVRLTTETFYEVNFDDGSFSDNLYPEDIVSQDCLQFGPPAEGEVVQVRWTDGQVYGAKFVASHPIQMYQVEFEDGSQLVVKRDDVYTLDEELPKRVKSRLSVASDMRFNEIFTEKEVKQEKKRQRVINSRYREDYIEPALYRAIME
# Active calls of the source: *; ? = inconclusive; . = no result shown; ! = a repeat was not active; [ ] = dose if it differs, or a comment. An excerpt weighted towards active compounds, which were near 12% of everything screened. Calls follow the shape of the dose curve; as a rule, active = well fitted curve in the direction sought with a large enough effect; inconclusive = small, poorly fitted or top-dose-only effect, or another doubt; inactive = no such curve, though single readings can be large; an effect the other way counts as inactive or inconclusive. Potency is read from the fitted curve at half-maximal effect.
SMILES,Sfp inh,HP1b binding inh,BAZ2B inh,G9a inh,JMJD2A Tudor inh
CC1=NN(C(C#N)c2ccc([N+](=O)[O-])cc2)C(C)(C)C1 (centres undefined),0.5%,-20.1%,-36.3%,?,22.4µM*
CCN(CC)c1ccc(/C=N/N2CCOCC2)c(O)c1,-13.0%,5.6%,-34.1%,?,-25.5%
COc1ccc(OC)c(CN2CCC(C(=O)N(C)CCc3ccc(OC)c(OC)c3)CC2)c1,?,-21.8%,23.3%,.,22.4µM*
Cc1[nH]c2ccccc2c1C(=O)C(C)OC(=O)c1ccccc1NCCO (centres undefined),.,73.8%,7.5%,44.7µM*,-14.3%
CCOc1cc(S(=O)(=O)NCCc2c(C)[nH]c3ccc(C)cc23)ccc1F,.,-4.7%,35.5µM*,-46.0%[59 µM],50.1µM*
S=c1[nH]c2ncccc2o1,-23.7%,-0.7%,?,?,-12.3%
COc1ccc(-c2nc(-c3ccccc3)c(-c3ccc(O)cc3)[nH]2)cc1,.,?,35.5µM*,?,28.2µM*
CC1CC(C)CN(C(=O)c2ccc3c(c2NCCO)C(=O)c2ccccc2C3=O)C1 (centres undefined),-19.9%,44.7µM*,?,28.2µM*,14.1µM*
O=C(Oc1ccc(/C=N/O)cc1)c1ccccc1Cl,-8.7%,38.5%,-26.4%,?,-4.2%
CSc1nc(NCc2ccccc2)c2c3c(sc2n1)CN(C)CC3,?,-2.1%,-13.8%,39.8µM*,?
Cc1ccccc1CC1SC(N)=NC1=O (centres undefined),16.0%,21.0%,-19.9%,31.6µM*,-12.6%
NC(=O)c1ccsc1NC(=O)COC(=O)Cc1ccccc1Cl,.,25.8%,7.0%,23.8%[12.7 µM],-21.6%
COC(=O)c1c(NC(=O)CN2C(=O)NC3(CCC(C)CC3)C2=O)sc2c1CCC2 (centres undefined),.,33.6%,8.8%,-4.7%[12.7 µM],-3.6%
O=C(CCN1CCOCC1)NNC(=O)Nc1cccc(C(F)(F)F)c1,12.9%,40.1%,0.8%,-4.9%,-1.4%
C/C(=N/NC(=O)CNc1ccc(C)cc1)c1ccc(Cl)cc1,5.0%,-12.8%,?,44.7µM*,?
C=C(C)C(=O)c1ccc2c(c1)OCO2,-18.9%,.,.,.,.
CCN(Cc1ccc(N(C)C)cc1)C(C)C(=O)Nc1ccc(S(=O)(=O)N2CCCC2)cc1 (centres undefined),.,-26.8%,39.8µM*,20.3%[12.7 µM],31.6µM*
Cc1nc(SCC(=O)c2cccc([N+](=O)[O-])c2)n[nH]1,20µM*,?,-7.5%,?,39.8µM*
COc1ccc(C(=O)/C=C/NCc2ccc(F)cc2)cc1OC,6.0%,9.7%,-12.0%,50.1µM*,-17.4%
Cc1cccc(NC(=O)CNC(=O)c2cccc(S(=O)(=O)NCc3cccs3)c2)c1C,.,43.0%,-2.7%,-9.3%[2.33 µM],-4.6%
CC1=NN(C(C#N)c2c(C)nn(Cc3ccccc3)c2C)C(C)(C)C1 (centres undefined),17.5%,28.9%,-4.6%,35.5µM*,?
C=CCOc1ccc(CNn2cn[nH]c2=S)cc1OCC,?,20.3%,-3.8%,32.3%[0.501 µM],8.91µM*
Cc1ccc(-c2nnn(CC(=O)N(CC(=O)NC3CCCCC3)c3cccc(F)c3)n2)o1,20.1%,9.9%,3.6%,-1.0%,-4.2%
CC(C(=O)Nc1ccc(S(=O)(=O)N2CCCC2)cc1)N1CCN(c2ccccc2O)CC1 (centres undefined),.,6.1%,.,.,?
Cc1cccc2sc(N(CCCN(C)C)C(=O)COc3ccccc3)nc12,.,29.5%,-15.1%,?,?
SMILES,Sfp inh,HP1b binding inh,BAZ2B inh,G9a inh,JMJD2A Tudor inh
COc1ccc(Br)cc1/C=N/NC(=O)C[n+]1ccccc1,5.1%,33.8%,-15.3%,-12.8%,-8.7%
CN1CCN(c2ccc(NC(=S)NC(=O)c3cccc4c(Br)cccc34)cc2)CC1,5.7%,7.5%,?,6.31µM*,-32.3%
COc1ccc(NC2CCCN(C(=O)c3ccc(OC)cc3OC)C2)cc1 (centres undefined),-6.4%,-16.6%,?,.,-26.9%
CC(O)c1nc2ccccc2n1C1CCCCC1 (centres undefined),3.3%,14.4%,7.6%,0.7%[59 µM],-15.4%
CCOC(=O)c1c(N)sc2c1C1CCN2CC1,1.3%,-2.8%,-38.8%,79.4µM*,-31.5%
Cc1cc(C)c(NC(=O)COC(=O)Cc2ccsc2)c(C)c1,0.3%,-2.1%,1.3%,15.4%,-14.8%
COc1ccc(S(=O)(=O)N2CCOC2CNC(=O)C(=O)NCCc2ccccc2)cc1OC (centres undefined),20.5%,18.1%,-1.5%,14.0%,-16.2%
CCOc1cccc(C(=O)NC(=S)Nc2ccc(N3CCCC3)cc2)c1,?,14.1µM*,8.91µM*,?,?
CCOc1cccc(C(=O)NC(=S)Nc2ccc(Cl)cc2C(=O)O)c1,44.7µM*,?,-7.0%,39.8µM*,?
CCOC(=O)COc1ccc2c3c(c(=O)oc2c1)CCCC3,19.6%,38.8%,-3.6%,.,-3.5%
O=C(NCCc1nc(-c2ccccc2)no1)c1ccccc1,.,27.6%,.,.,-3.5%
COc1ccc(C)cc1Nc1n[n+](-c2ccccc2)c(-c2cc(OC)c(OC)cc2Br)s1,-27.6%,19.0%,50.1µM*,39.8µM*,?
O=C(CSc1ccc(-c2cccc([N+](=O)[O-])c2)nn1)NC1CCCC1,17.5%,12.4%,-7.4%,-4.6%,-3.4%
O=C(Nc1ccc(N2CCCC2)cc1)c1cc([N+](=O)[O-])ccc1N1CCOCC1,-4.6%,?,?,.,44.7µM*
CC(=O)OCC1OC(Oc2cc(OC(C)=O)c3c(=O)cc(-c4ccc(OC(C)=O)cc4)oc3c2)[C@@H](OC(C)=O)C(OC(C)=O)C1OC(C)=O (some centres undefined),26.3%,.,.,.,.
CCn1cc(C(=O)N[C@@H](CCSC)C(=O)NCCCO)c(=O)c2cc3c(cc21)OCO3,11.6%,30.8%,-12.6%,-7.4%[0.501 µM],-9.9%
CCOC(=O)N1CCC(NC(=O)CC2C(=O)NCCN2Cc2ccc(C)cc2)CC1 (centres undefined),6.8%,27.1%,-31.4%,?,-13.0%
O=C(c1ccc(-c2ccccc2)cc1)N1CCN(Cc2ccccn2)CC1,10.3%,13.1%,?,39.8µM*,?
Nc1c(-c2nc(-c3ccccc3)no2)nnn1CC(=O)Nc1cccc(F)c1,.,24.3%,-21.2%,?,?
CCOc1ccc(CN2CCNC(=O)C2CC(=O)NC2CCCCCC2)cc1 (centres undefined),-3.8%,27.5%,-25.7%,39.8µM*,-21.2%
Cc1ccc(S(=O)(=O)O/N=C2/CCCc3occc32)cc1,9.3%,5.8%,-36.6%,50.1µM*,?
CN(C)CCOC(C)(c1ccccc1)c1ccccn1 (centres undefined),7.1%,8.5%,0.4%,10µM*!,-7.2%
CCN(CC)CCNc1nc(SC)nc2sc3c(c12)CCN(C)C3,5.6%,-24.2%,-10.1%,?,-29.5%
